Screens (PubChem BioAssay)
In the library only some 3% were active in any assay of this set; here they are far more common.
PAFAH1B3 inh – PAFAH1B3 enzyme inhibitors, primary screen, biochemical, fluorescence polarization, human; Platelet-activating factor acetylhydrolase IB subunit alpha1 (Homo sapiens), Q15102; recombinant PAFAH1B3, FP-rhodamine probe; inhibition, % at 3.39 µM; 340,000 tested, 0.28% active; AID 492972, 2010;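 active means inhibition above the screen-wide average of all tested compounds plus 3 SD, cut at about 25% in these data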
Target sequence (Q15102 whole entry, looked up): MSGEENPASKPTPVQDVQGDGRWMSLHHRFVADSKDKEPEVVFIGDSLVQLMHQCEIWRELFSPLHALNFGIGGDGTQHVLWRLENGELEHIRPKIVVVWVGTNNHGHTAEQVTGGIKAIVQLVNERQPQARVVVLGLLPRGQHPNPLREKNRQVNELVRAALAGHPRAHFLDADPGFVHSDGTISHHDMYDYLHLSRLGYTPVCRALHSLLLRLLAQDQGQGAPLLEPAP
pPAFAH FP inh – pPAFAH enzyme inhibitors, primary screen, biochemical, fluorescence polarization, human | Platelet-activating factor acetylhydrolase (Homo sapiens), Q13093 | 330,000 tested, 1.5% active | inhibition, % at 3.39 µM | recombinant pPAFAH, FP-rhodamine probe fluorescence polarization;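 active means inhibition above the mean inhibition across the screen plus 3 SD, cut at about 25% in these data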;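 further: inhibitors block binding of the rhodamine activity-based probe so polarization drops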
PAFAH2 inh – PAFAH2 enzyme inhibitors, primary screen, biochemical, fluorescence polarization, human. Platelet-activating factor acetylhydrolase 2, cytoplasmic (Homo sapiens), Q99487. recombinant PAFAH2, FP-rhodamine activity probe. inhibition, % at 3.39 µM. 340,000 tested, 0.99% active. AID 492956, 2010;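 active means inhibition above the mean over all tested compounds plus 3 SD, cut at about 30% in these data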;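 further: inhibitors block probe labeling of enzyme so polarization drops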
ATG4B inhibitor – ATG4B protease inhibitors, primary screen, biochemical, fluorescence, uHTS; AID 504462, 2011; ATG4B cleavage of LC3-PLA2, NBD-HPC fluorescence, 1 h; inhibition, % at 8.33 µM; 340,000 tested, 0.51% active; Cysteine protease ATG4B (Homo sapiens), Q9Y4P1; in the data active means inhibition above about 40%
DAGLB inh – DAGLB lipase inhibitors, primary screen, biochemical, fluorescence, HTS; Diacylglycerol lipase-beta (Homo sapiens), Q8NCG7; HEK293T DAGLB membrane lysate, EnzChek fluorogenic substrate; inhibition, % at 5.17 µM; 340,000 tested, 0.059% active; AID 504411, 2011; in the data active means inhibition above about 34%
PAFAH1B2 FP inh – PAFAH1B2 enzyme inhibitors, primary screen, biochemical, fluorescence polarization, human. inhibition, % at 3.39 µM. 340,000 tested, 1.2% active. recombinant PAFAH1B2, FP-rhodamine activity probe. Platelet-activating factor acetylhydrolase IB subunit alpha2 (Homo sapiens), P68402;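 active means inhibition above the mean of all tested compounds plus 3 SD, cut at about 24% in these data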
Target sequence (P68402 whole entry, looked up): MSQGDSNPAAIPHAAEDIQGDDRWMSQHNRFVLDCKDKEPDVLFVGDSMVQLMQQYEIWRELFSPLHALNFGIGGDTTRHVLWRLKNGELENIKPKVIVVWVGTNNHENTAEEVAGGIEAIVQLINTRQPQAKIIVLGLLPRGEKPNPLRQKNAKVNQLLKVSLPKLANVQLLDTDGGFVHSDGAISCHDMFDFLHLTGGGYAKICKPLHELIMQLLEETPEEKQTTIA
Of the large screens only hits and unclear results are named; the others gave an inactive call.

N=c1c(S(=O)(=O)c2ccc(Cl)cc2)cc2c(=O)n3ccccc3nc2n1CCN1CCOCC1	PAFAH1B2 FP inh 36.9
O=C(N1CCCCC1)C1(c2ccccc2)CCOCC1	none
CCC1C/C(=C\c2cc(OC)c(OC)cc2OC)C(=O)/C(=C/c2cc(OC)c(OC)cc2OC)C1 (stereo not drawn)	none
CC(C)NCC(O)COCCOc1ccc(Cl)cc1 (stereo not drawn)	none
CCOC(=O)c1ccc(NC(=S)NCc2ccccc2)cc1	none
CO/N=C(/CS(=O)Cc1ccc(Cl)cc1)c1ccc(Cl)cc1 (stereo not drawn)	pPAFAH FP inh 27
O=C(O)CN1C(=O)/C(=C\c2ccccc2OCc2ccc(Cl)cc2Cl)SC1=S	pPAFAH FP inh 33.6
Cc1cccc(NC(=O)COC(=O)c2ccc3c(=O)n4c(nc3c2)CCC4)c1	none
CCc1cc2cc(C)ccc2nc1SCC(=O)N1CC(=O)Nc2ccccc21	pPAFAH FP inh 29
CC(C)NC(=O)C1(c2ccccc2)CC1(Cl)Cl (stereo not drawn)	none
Cc1ccccc1/C=N/NC(=O)c1ccc(-n2cnnn2)cc1	none
COc1cc(NC(=S)Nc2ccc(Br)cc2Cl)c(OC)cc1Cl	none
O=C(COC(=O)c1ccc[nH]c1=O)NCCC1=CCCCC1	none
CC1CCCC(NC(=O)COC(=O)c2cccc(S(=O)(=O)N3CCCCC3)c2)C1C (stereo not drawn)	none
C/C(=N\NS(=O)(=O)c1ccccc1)c1cccc(NC(=O)c2cccc(Cl)c2)c1	pPAFAH FP inh 24.9
O=C(Nc1ccc(N2CCOCC2)cc1N1CCOCC1)c1ccccc1	none
COc1ccc(S(=O)(=O)Oc2cccc(/C=N/N=C3/NC(=O)C(CC(=O)O)S3)c2)cc1 (stereo not drawn)	PAFAH1B2 FP inh 28
COc1cc2[nH]c(=O)n(CCCCCC(=O)N3CCN(c4ccccc4)CC3)c(=O)c2cc1OC	pPAFAH FP inh 27
CS(=O)(=O)Nc1ccc(C(=O)Nc2ccccc2Cl)cc1	none (no result: PAFAH1B3 inh, PAFAH2 inh, DAGLB inh, PAFAH1B2 FP inh)
Cc1cccc(Nc2nc(-c3c(C)nc4ccccn34)cs2)c1	pPAFAH FP inh 30
CC(C)CC(OC(=O)c1ccco1)C(=O)NC1CCCC1 (stereo not drawn)	none
Cc1ccc(-c2noc(CSc3nnc(Cc4ccccc4)n3-c3ccc(Cl)cc3)n2)cc1	pPAFAH FP inh 25
Cc1ccc(CSc2nnc(C)c(=O)[nH]2)cc1	none
O=C(COC(=O)c1cccc(F)c1)Nc1cccc(S(=O)(=O)N2CCOCC2)c1	none (no result: PAFAH1B3 inh, pPAFAH FP inh, PAFAH2 inh, ATG4B inhibitor, PAFAH1B2 FP inh)
COc1ccccc1/C=C/C=C1N=C(/C=C/c2ccc(Cl)cc2)OC/1=O	pPAFAH FP inh 30
Cc1ccc(CNC(=O)CCSCc2cccc(F)c2)cc1	PAFAH1B2 FP inh 25
CCC(NC(=O)CCl)c1ccc(C)cc1 (stereo not drawn)	none
O=C(NCCCN1CCCC1)c1ccc2c(c1)N(Cc1ccccc1F)C(=O)c1ccccc1S2(=O)=O	none
COc1ccc(/C=N/N=C2/NC(=O)C(CC(=O)O)S2)cc1OCc1ccccc1Cl (stereo not drawn)	none
O=C(O)CCN1C(=O)/C(=C\c2cccc(OCc3ccccc3)c2)SC1=S	PAFAH1B2 FP inh 26.9
CN(C)C(=O)N1CCC(C(=O)N2CCCC(C(=O)c3ccc(C(C)(C)C)cc3)C2)CC1 (stereo not drawn)	pPAFAH FP inh 26.1
COc1ccc(S(=O)(=O)Oc2ccc(C(=S)N3CCOCC3)cc2OC)cc1	none
CCC1C/C(=C/c2ccco2)C(=O)/C(=C/c2ccco2)C1 (stereo not drawn)	pPAFAH FP inh 37 (no result: PAFAH1B3 inh, PAFAH2 inh, ATG4B inhibitor, DAGLB inh, PAFAH1B2 FP inh)
